In PubChem BioAssay AID743433 (Vanderbilt Specialized Chemistry Center, 2014) one finds fold shift data, which are given here for 1 compound.

The experiment concerns the target Metabotropic glutamate receptor 2 (Homo sapiens) (UniProt Q14416). The experiment can be described thus: off-target activity check on mGlu2 receptor – cell-based, GIRK thallium flux, agonist curve fold shift, selectivity assay for mGlu8/mGlu7 PAM project, profiling panel (AID 743433). The following applies: mGlu2/GIRK cells, agonist CRC shift, agonist EC50 fold shift, at 10 µM.

The structures appear in SMILES notation.

Metabotropic glutamate receptor 2 (Homo sapiens), sequence (Q14416 whole entry, looked up): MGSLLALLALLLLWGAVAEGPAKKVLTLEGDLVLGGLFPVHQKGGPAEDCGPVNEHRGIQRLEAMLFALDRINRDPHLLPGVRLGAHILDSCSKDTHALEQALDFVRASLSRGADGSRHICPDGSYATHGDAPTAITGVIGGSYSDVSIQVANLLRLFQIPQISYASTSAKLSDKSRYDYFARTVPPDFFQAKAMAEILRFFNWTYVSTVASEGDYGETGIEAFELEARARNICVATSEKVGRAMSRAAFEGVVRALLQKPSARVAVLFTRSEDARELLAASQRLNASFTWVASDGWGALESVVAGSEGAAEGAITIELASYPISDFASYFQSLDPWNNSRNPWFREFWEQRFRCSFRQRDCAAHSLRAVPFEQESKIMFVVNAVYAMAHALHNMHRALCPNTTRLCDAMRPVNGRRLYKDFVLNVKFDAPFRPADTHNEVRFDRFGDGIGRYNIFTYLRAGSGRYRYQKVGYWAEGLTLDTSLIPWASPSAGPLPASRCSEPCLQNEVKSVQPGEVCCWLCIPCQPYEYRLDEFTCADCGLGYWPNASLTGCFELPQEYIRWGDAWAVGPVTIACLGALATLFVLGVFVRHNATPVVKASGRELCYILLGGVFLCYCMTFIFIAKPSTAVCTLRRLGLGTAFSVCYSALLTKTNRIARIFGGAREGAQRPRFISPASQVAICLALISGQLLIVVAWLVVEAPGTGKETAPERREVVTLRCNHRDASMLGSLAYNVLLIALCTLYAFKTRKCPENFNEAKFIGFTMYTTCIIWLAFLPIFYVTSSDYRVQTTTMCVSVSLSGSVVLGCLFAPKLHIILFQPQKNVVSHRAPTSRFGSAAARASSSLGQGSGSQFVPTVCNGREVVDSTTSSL

Consider `COC(=O)c1ccc(-n2c(C)cc(C(=O)CSc3ccc(NC(C)=O)cc3)c2C)cc1`, for which the fold shift is 1.
